# According to the supplement of paper PMC4466140:
# Key:
# Test in all cases: SPOT peptide array binding signal intensity (averaged, normalized) (arbitrary units (background-subtracted, floor 0; scale differs between SH3 domains)); higher = stronger binding of the SH3 domain to the peptide
# AgAbp1 = target: AgAbp1
# In short: (§1)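 Binding signal refers to normalized, background-subtracted spot intensity averaged over replicates, expressed in arbitrary units that differ between domains. GST-fused SH3 domains from four yeast species were incubated at 10 μg/ml overnight at 4°C on cellulose membranes of synthetic 15-mer peptides with cysteines replaced by serines. Bound protein was detected with anti-GST antibody, an HRP anti-mouse secondary and luminol, and quantified with Genespotter.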
# AgBbc1 = target: AgBbc1
# In short: as §1
# AgBem1-D1 = target: AgBem1-D1
# In short: as §1
# AgBzz1-D1 = target: AgBzz1-D1
# In short: as §1
# AgBzz1-D2 = target: AgBzz1-D2
# In short: as §1
# AgCyk3 = target: AgCyk3
# In short: as §1
# AgFus1 = target: AgFus1
# In short: as §1
# AgHof1 = target: AgHof1
# In short: as §1
# AgHse1 = target: AgHse1
# In short: as §1
# AgLsb1 = target: AgLsb1
# In short: as §1
# AgLsb4 = target: AgLsb4
# In short: as §1
# AgMyo5 = target: AgMyo5
# In short: as §1
# AgNbp2 = target: AgNbp2
# In short: as §1
# AgRvs167 = target: AgRvs167
# In short: as §1
# AgSho1 = target: AgSho1
# In short: as §1
# AgSla1-D1-D2 = target: AgSla1-D1-D2
# In short: as §1
# AgSla1-D3 = target: AgSla1-D3
# In short: as §1
# CaAbp1-D1 = target: CaAbp1-D1
# In short: as §1
# CaAbp1-D2 = target: CaAbp1-D2
# In short: as §1
# CaBbc1 = target: CaBbc1
# In short: as §1
# CaBem1-D1 = target: CaBem1-D1
# In short: as §1
# CaBzz1-D1 = target: CaBzz1-D1
# In short: as §1
# CaBzz1-D2 = target: CaBzz1-D2
# In short: as §1
# CaCyk3 = target: CaCyk3
# In short: as §1
# CaFus1 = target: CaFus1
# In short: as §1
# CaHof1 = target: CaHof1
# In short: as §1
# CaHse1 = target: CaHse1
# In short: as §1
# CaLsb1 = target: CaLsb1
# In short: as §1
# CaLsb4 = target: CaLsb4
# In short: as §1
# CaMyo5 = target: CaMyo5
# In short: as §1
# CaNbp2 = target: CaNbp2
# In short: as §1
# CaRvs167 = target: CaRvs167
# In short: as §1
# CaRvs167-3 = target: CaRvs167-3
# In short: as §1
# CaSho1 = target: CaSho1
# In short: as §1
# CaSla1-D1-D2 = target: CaSla1-D1-D2
# In short: as §1
# CaSla1-D3 = target: CaSla1-D3
# In short: as §1
# ScAbp1 = target: ScAbp1
# In short: as §1
# ScBbc1 = target: ScBbc1
# In short: as §1
# ScBem1-D1 = target: ScBem1-D1
# In short: as §1
# ScBzz1-D1 = target: ScBzz1-D1
# In short: as §1
# ScBzz1-D2 = target: ScBzz1-D2
# In short: as §1
# ScCyk3 = target: ScCyk3
# In short: as §1
# ScFus1 = target: ScFus1
# In short: as §1
# ScHof1 = target: ScHof1
# In short: as §1
# ScHse1 = target: ScHse1
# In short: as §1
# ScLsb1 = target: ScLsb1
# In short: as §1
# ScLsb2 = target: ScLsb2
# In short: as §1
# ScLsb3 = target: ScLsb3
# In short: as §1
# ScLsb4 = target: ScLsb4
# In short: as §1
# ScMyo3 = target: ScMyo3
# In short: as §1
# ScMyo5 = target: ScMyo5
# In short: as §1
# ScNbp2 = target: ScNbp2
# In short: as §1
# ScPex13 = target: ScPex13
# In short: as §1
# ScRvs167 = target: ScRvs167
# In short: as §1
# ScSho1 = target: ScSho1
# In short: as §1
# ScSla1-D1-D2 = target: ScSla1-D1-D2
# In short: as §1
# ScSla1-D3 = target: ScSla1-D3
# In short: as §1
# SpAbp1-D1 = target: SpAbp1-D1
# In short: as §1
# SpBbc1 = target: SpBbc1
# In short: as §1
# SpBzz1-D1 = target: SpBzz1-D1
# In short: as §1
# SpBzz1-D2 = target: SpBzz1-D2
# In short: as §1
# SpCyk3 = target: SpCyk3
# In short: as §1
# SpHof1 = target: SpHof1
# In short: as §1
# SpHof1-2 = target: SpHof1-2
# In short: as §1
# SpHof1-3 = target: SpHof1-3
# In short: as §1
# SpHse1 = target: SpHse1
# In short: as §1
# SpLsb1 = target: SpLsb1
# In short: as §1
# SpLsb4 = target: SpLsb4
# In short: as §1
# SpMyo1 = target: SpMyo1
# In short: as §1
# SpNbp2 = target: SpNbp2
# In short: as §1
# SpPex13 = target: SpPex13
# In short: as §1
# SpRvs167 = target: SpRvs167
# In short: as §1
# SpSla1-D1-D2 = target: SpSla1-D1-D2
# In short: as §1
# SpSla1-D3 = target: SpSla1-D3
# In short: as §1
binder,measurement,setting,value
RKRAPTPPAPSRSEK,SPOT peptide array binding signal intensity,AgAbp1,639
same,SPOT peptide array binding signal intensity,AgBbc1,146
same,SPOT peptide array binding signal intensity,AgBem1-D1,112
same,SPOT peptide array binding signal intensity,AgBzz1-D1,128
same,SPOT peptide array binding signal intensity,AgBzz1-D2,98
same,SPOT peptide array binding signal intensity,AgCyk3,2
same,SPOT peptide array binding signal intensity,AgFus1,≤ 0
same,SPOT peptide array binding signal intensity,AgHof1,25
same,SPOT peptide array binding signal intensity,AgHse1,171
same,SPOT peptide array binding signal intensity,AgLsb1,253
same,SPOT peptide array binding signal intensity,AgLsb4,35.5
same,SPOT peptide array binding signal intensity,AgMyo5,0.5
same,SPOT peptide array binding signal intensity,AgNbp2,1300
same,SPOT peptide array binding signal intensity,AgRvs167,4.33
same,SPOT peptide array binding signal intensity,AgSho1,5
same,SPOT peptide array binding signal intensity,AgSla1-D1-D2,167
same,SPOT peptide array binding signal intensity,AgSla1-D3,21.8
same,SPOT peptide array binding signal intensity,CaAbp1-D1,3830
same,SPOT peptide array binding signal intensity,CaAbp1-D2,3240
same,SPOT peptide array binding signal intensity,CaBbc1,426
same,SPOT peptide array binding signal intensity,CaBem1-D1,306
same,SPOT peptide array binding signal intensity,CaBzz1-D1,2860
same,SPOT peptide array binding signal intensity,CaBzz1-D2,3180
same,SPOT peptide array binding signal intensity,CaCyk3,12
same,SPOT peptide array binding signal intensity,CaFus1,106
same,SPOT peptide array binding signal intensity,CaHof1,0.25
same,SPOT peptide array binding signal intensity,CaHse1,3.25
same,SPOT peptide array binding signal intensity,CaLsb1,5.5
same,SPOT peptide array binding signal intensity,CaLsb4,249
same,SPOT peptide array binding signal intensity,CaMyo5,3.5
same,SPOT peptide array binding signal intensity,CaNbp2,797
same,SPOT peptide array binding signal intensity,CaRvs167,27.8
same,SPOT peptide array binding signal intensity,CaRvs167-3,20.2
same,SPOT peptide array binding signal intensity,CaSho1,4
same,SPOT peptide array binding signal intensity,CaSla1-D1-D2,1150
same,SPOT peptide array binding signal intensity,CaSla1-D3,≤ 0
same,SPOT peptide array binding signal intensity,ScAbp1,187
same,SPOT peptide array binding signal intensity,ScBbc1,114
same,SPOT peptide array binding signal intensity,ScBem1-D1,21.5
same,SPOT peptide array binding signal intensity,ScBzz1-D1,128
same,SPOT peptide array binding signal intensity,ScBzz1-D2,26
same,SPOT peptide array binding signal intensity,ScCyk3,9.5
same,SPOT peptide array binding signal intensity,ScFus1,≤ 0
same,SPOT peptide array binding signal intensity,ScHof1,0.75
same,SPOT peptide array binding signal intensity,ScHse1,762
same,SPOT peptide array binding signal intensity,ScLsb1,89.5
same,SPOT peptide array binding signal intensity,ScLsb2,6
same,SPOT peptide array binding signal intensity,ScLsb3,1010
same,SPOT peptide array binding signal intensity,ScLsb4,31.5
same,SPOT peptide array binding signal intensity,ScMyo3,5
same,SPOT peptide array binding signal intensity,ScMyo5,1.5
same,SPOT peptide array binding signal intensity,ScNbp2,2100
same,SPOT peptide array binding signal intensity,ScPex13,30.5
same,SPOT peptide array binding signal intensity,ScRvs167,544
same,SPOT peptide array binding signal intensity,ScSho1,172
same,SPOT peptide array binding signal intensity,ScSla1-D1-D2,1970
same,SPOT peptide array binding signal intensity,ScSla1-D3,46.5
same,SPOT peptide array binding signal intensity,SpAbp1-D1,1150
same,SPOT peptide array binding signal intensity,SpBbc1,≤ 0
same,SPOT peptide array binding signal intensity,SpBzz1-D1,428
same,SPOT peptide array binding signal intensity,SpBzz1-D2,157
same,SPOT peptide array binding signal intensity,SpCyk3,≤ 0
same,SPOT peptide array binding signal intensity,SpHof1,140
same,SPOT peptide array binding signal intensity,SpHof1-2,5.75
same,SPOT peptide array binding signal intensity,SpHof1-3,486
same,SPOT peptide array binding signal intensity,SpHse1,123
same,SPOT peptide array binding signal intensity,SpLsb1,39.2
same,SPOT peptide array binding signal intensity,SpLsb4,1110
same,SPOT peptide array binding signal intensity,SpMyo1,4.5
same,SPOT peptide array binding signal intensity,SpNbp2,67.5
same,SPOT peptide array binding signal intensity,SpPex13,≤ 0
same,SPOT peptide array binding signal intensity,SpRvs167,450
same,SPOT peptide array binding signal intensity,SpSla1-D1-D2,199
same,SPOT peptide array binding signal intensity,SpSla1-D3,≤ 0
TSFKGRPKPPKTLKH,SPOT peptide array binding signal intensity,AgAbp1,590
same,SPOT peptide array binding signal intensity,AgBbc1,17.8
same,SPOT peptide array binding signal intensity,AgBem1-D1,≤ 0
same,SPOT peptide array binding signal intensity,AgBzz1-D1,≤ 0
same,SPOT peptide array binding signal intensity,AgBzz1-D2,28
same,SPOT peptide array binding signal intensity,AgCyk3,≤ 0
same,SPOT peptide array binding signal intensity,AgFus1,3
same,SPOT peptide array binding signal intensity,AgHof1,22.5
same,SPOT peptide array binding signal intensity,AgHse1,65.5
same,SPOT peptide array binding signal intensity,AgLsb1,≤ 0
same,SPOT peptide array binding signal intensity,AgLsb4,20
same,SPOT peptide array binding signal intensity,AgMyo5,1.5
same,SPOT peptide array binding signal intensity,AgNbp2,≤ 0
same,SPOT peptide array binding signal intensity,AgRvs167,2
same,SPOT peptide array binding signal intensity,AgSho1,≤ 0
same,SPOT peptide array binding signal intensity,AgSla1-D1-D2,71
same,SPOT peptide array binding signal intensity,AgSla1-D3,5.5
same,SPOT peptide array binding signal intensity,CaAbp1-D1,1460
same,SPOT peptide array binding signal intensity,CaAbp1-D2,1380
same,SPOT peptide array binding signal intensity,CaBbc1,43.5
same,SPOT peptide array binding signal intensity,CaBem1-D1,≤ 0
same,SPOT peptide array binding signal intensity,CaBzz1-D1,80.5
same,SPOT peptide array binding signal intensity,CaBzz1-D2,67.8
same,SPOT peptide array binding signal intensity,CaCyk3,3
same,SPOT peptide array binding signal intensity,CaFus1,44.5
same,SPOT peptide array binding signal intensity,CaHof1,2.75
same,SPOT peptide array binding signal intensity,CaHse1,2.75
same,SPOT peptide array binding signal intensity,CaLsb1,≤ 0
same,SPOT peptide array binding signal intensity,CaLsb4,≤ 0
same,SPOT peptide array binding signal intensity,CaMyo5,2.5
